Assay results published in PubChem BioAssay (Tox21).
Values joined by “and” are separate entries in the source; they are usually repeats but may differ in a detail not shown here. Identical values can stand only once. Inconclusive results are not listed. Active and inactive are the calls of the source. Unless noted, calls come from the whole dose curve; as a rule, active = well fitted curve in the direction sought with a large enough effect in the repeat runs; inconclusive = weak or mixed curves; inactive = no such curve, though single readings can be large; an effect the other way counts as inactive or inconclusive.

Columns and labels:
[1] = qHTS assay to identify small molecule agonists of H2AX (AID 1224845; active = well fitted activation curve with a large enough effect in the signal ratio in the repeat runs, not every such curve was filed as active; the % refers to the signal ratio)
How it was run: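 Wild-type CHO-K1 cells plated overnight, then exposed 3 hr at 37C to compounds at 15 concentrations (0.76% DMSO). Lysed, then HTRF anti-pH2AX(S139)-cryptate/anti-H2AX-d2 detection after 24 hr at room temperature; emissions 665 and 620 nm.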

[2] = qHTS assay to identify small molecule agonists of H2AX - cell viability counter screen (AID 1224847; calls by dose curve; note: nearly all actives have a fitted effect of over 30% in size; note: potency is the fitted concentration of half-maximal effect)
How it was run: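 Cytotoxicity counter screen in wild-type CHO-K1 cells: a 3 hr compound treatment at 37C across 15 concentrations, followed by CellTiter-Glo luminescence to gauge viable cells.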

[3] = qHTS assay to identify small molecule antagonists of the estrogen related receptor (ERR) signaling pathway from Tox21 library (AID 1224848); note: nearly all actives have a fitted effect of over 50% in size; note: potency is the fitted concentration of half-maximal effect
How it was run: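 Screening used an ERR reporter line supplied by NTP, exposed for 18 h at 37 C to library compounds delivered in DMSO. Signal was luciferase luminescence developed with ONE-Glo at room temperature for 30 min.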

[4] = qHTS assay to identify small molecule agonists of the estrogen related receptor (ERR) signaling pathway from Tox21 library (AID 1224849; calls by dose curve; note: nearly all actives have a fitted effect of over 15% in size); details: ERR reporter cell line, ONE-Glo luciferase, 18 h
How it was run: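 Six hours post-seeding at 37 C/5% CO2, ERR cells receive DMSO-solubilised compounds; after 18 h at 37 C, ONE-Glo reagent is applied and luminescence recorded.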

[5] = qHTS RealTime-Glo MT Cell Viability Assay in HepG2 cells - 24 hour (AID 1224867); note: nearly all actives have a fitted effect of over 50% in size; note: potency is the fitted concentration of half-maximal effect
How it was run: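 HepG2 suspension premixed with RealTime-Glo reagents is plated at 600 cells per well and left 5 h at 37 C/5% CO2. Compounds in DMSO then go in, and bioluminescence reflecting viable cell number is recorded over 40 h.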

[6] = qHTS RealTime-Glo MT Cell Viability Assay in HEK293 cells - 32 hour (AID 1224868); note: nearly all actives have a fitted effect of over 50% in size; note: potency is the fitted concentration of half-maximal effect
How it was run: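 Reads taken at 0, 8, 16, 24, 32 and 40 h from the same wells. HEK293 cells (600/well) carried RealTime-Glo reagents from seeding, with compound added after a 5 h settle at 37 C.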

[7] = A CellTox Green Cytotoxicity Assay to monitor cytotoxicity in HEK293 cells - 0 hour (AID 1224869); note: nearly all actives have a fitted effect of over 50% in size; note: potency is the fitted concentration of half-maximal effect
How it was run: (§1)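 Seeding of HEK293 cells together with cytotoxicity dye preceded a 5 h incubation at 37 C/5% CO2. Test compounds in DMSO were then added and fluorescence monitored across 40 h.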

[8] = qHTS RealTime-Glo MT Cell Viability Assay in HepG2 cells - 40 hour (AID 1224870); note: nearly all actives have a fitted effect of over 50% in size; note: potency is the fitted concentration of half-maximal effect
How it was run: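 HepG2 cells mixed with RealTime-Glo MT reagents (NanoLuc plus cell-permeant prosubstrate) were seeded at 600 cells/well, incubated 5 h at 37 C/5% CO2, then pinned with compounds in DMSO; nonlytic luminescence tracked viability during 40 h treatment.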

[9] = A CellTox Green Cytotoxicity Assay to monitor cytotoxicity in HEK293 cells - 40 hour (AID 1224871); note: nearly all actives have a fitted effect of over 45% in size; note: potency is the fitted concentration of half-maximal effect
How it was run: as §1

[10] = qHTS assay to identify small molecule agonists of the hypoxia (HIF-1) signaling pathway (AID 1224846; active = well fitted activation curve with a large enough effect in the signal ratio in the repeat runs, not every such curve was filed as active; the % refers to the signal ratio)
How it was run: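 Hypoxia-pathway activation was scored as increased beta-lactamase from an HRE-controlled reporter in ME-180 cells; plated at 2,000 cells per well with 0.5% dialyzed FBS, they were exposed 17 hrs to compounds and then given CCF4-AM.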
% is set by controls: 0 for no effect and ±100 for the full control effect.

CC(N=C(NC#N)Nc1ccncc1)C(C)(C)C (configuration not stated)
inactive: Potency [1] | Potency [2] | Potency [3] | activity change, positive = activation ([4]; at 42.5 µM (top of the series)) -15.5% | Potency [5] | Potency [6] | Potency [7] | Potency [8] | Potency [9]

CCCCCCCCCCCCCC[N+](C)(C)Cc1ccccc1
active: Potency [2] 25.7 µM and 49.2 µM | Potency [3] 9.84 µM and 10.6 µM and 11.2 mM | Potency [5] 44.3 µM and 10.7 µM and 17.8 mM | Potency [6] 3.52 µM and 3.01 µM and 2.82 mM | Potency [8] 22.2 µM and 9.52 µM and 15.8 mM | Potency [9] 24.9 µM and 19 µM and 15.8 mM
inactive: Potency [1] | activity change, positive = activation ([4]; at 42.5 µM (top of the series)) -57.9% | activity change, positive = activation ([4]; at 92.4 µM (top of the series)) -69.7% | activity change, positive = activation ([4]; at 46.2 mM (top of the series)) -75.1% | Potency [7]

C#CC1(O)CC[C@H]2[C@@H]3CCC4=CCCC[C@@H]4[C@H]3CC[C@@]21C (some centres not stated)
active: Potency [2] 89.8 µM | Potency [3] 61.1 µM and 26.6 µM | Potency [5] 21.3 µM | Potency [6] 17.4 µM and 19 µM | Potency [8] 49 µM and 23.9 µM | Potency [9] 34.7 µM and 21.3 µM
inactive: Potency [1] | activity change, positive = activation ([4]; at 42.5 µM (top of the series)) -49.7% | activity change, positive = activation ([4]; at 92.4 µM (top of the series)) -45.9% | Potency [7]

CC(CCc1ccccc1)NCC(O)c1ccc(O)c(C(N)=O)c1 (configuration not stated)
inactive: Potency [1] | Potency [2] | Potency [5] | Potency [6] | Potency [7] | Potency [8] | Potency [9]

O=C1CCc2ccc(OCCCCN3CCN(c4cccc(Cl)c4Cl)CC3)cc2N1
inactive: Potency [1] | activity change, positive = activation ([4]; at 42.5 µM (top of the series)) -56% | Potency [7]
active: Potency [2] 55.2 µM | Potency [3] 11.9 µM | Potency [6] 10.7 µM

CCCCCC/C=C\CCCCCCCC(=O)O
inactive: Potency [1] | Potency [2] | Potency [5] | Potency [6] | Potency [7] | Potency [8] | Potency [9]

Cc1c2ccccc2c(C)c2c1ccc1ccccc12
active: Potency [3] 30.3 µM and 61.1 µM | Potency [6] 43.2 µM and 24.5 µM | Potency [9] 43.6 µM
inactive: Potency [1] | Potency [2] | activity change, positive = activation ([4]; at 92.4 µM (top of the series)) -83.3% and -76.1% | Potency [5] | Potency [7] | Potency [8]

O=C1NC(=O)[C@@H]2CC=CC[C@H]12
inactive: Potency [1] | Potency [2] | Potency [3] | activity change, positive = activation ([4]; at 92.4 µM (top of the series)) -12.4% | Potency [5] | Potency [6] | Potency [7] | Potency [8] | Potency [9]

C[Si](Cl)(c1ccccc1)c1ccccc1
inactive: Potency [1] | Potency [10] | activity change, positive = activation ([4]; at 92.4 µM (top of the series)) -19% | Potency [5] | Potency [8]

Nc1ccc(C(=O)O)c(O)c1
inactive: Potency [1] | Potency [2] | activity change, positive = activation ([4]; at 42.5 µM (top of the series)) -27.4% | Potency [5] | Potency [6] | Potency [7] | Potency [8] | Potency [9]

Cc1cc(C(C)(C)C)c(O)c(C)c1Cn1c(=O)n(Cc2c(C)cc(C(C)(C)C)c(O)c2C)c(=O)n(Cc2c(C)cc(C(C)(C)C)c(O)c2C)c1=O
inactive: Potency [1] | Potency [2] | activity change, positive = activation ([4]; at 92.4 µM (top of the series)) -29.1% | Potency [7] | Potency [9]
active: Potency [6] 21.9 µM

CCCCCC(C)OC(=O)COc1ccc(Cl)c2cccnc12 (configuration not stated)
inactive: Potency [1] | Potency [10] | Potency [5] | Potency [6] | Potency [7] | Potency [8]

CC1(C)[C@@H](O)CC[C@]2(C)[C@H]3C(=O)C=C4[C@@H]5C[C@@](C)(C(=O)O)CC[C@]5(C)CC[C@@]4(C)[C@]3(C)CC[C@@H]12
inactive: Potency [1] | Potency [3] | activity change, positive = activation ([4]; at 92.4 µM (top of the series)) 3.52% | Potency [5] | Potency [6] | Potency [7] | Potency [8] | Potency [9]

OCCN1CCN(CCCN2c3ccccc3Sc3ccc(C(F)(F)F)cc32)CC1
active: Potency [5] 26.8 µM | Potency [6] 23.9 µM
inactive: Potency [1] | activity change, positive = activation ([4]; at 42.5 µM (top of the series)) -32% | Potency [7]

CC(C)=CCC1=C(O)c2ccccc2C(=O)C1=O
active: Potency [3] 1.92 µM
inactive: Potency [10] | activity change, positive = activation ([4]; at 92.4 µM (top of the series)) -51.5% | Potency [5] | Potency [7] | Potency [8] | Potency [9]

CCN(CC)C(=O)c1cc(S(=O)(=O)Cc2ccccc2)c(N2CCC(c3ccccc3)CC2)cc1N(CC)CCN(C)C
active: Potency [2] 31.5 µM | Potency [3] 21.4 µM | Potency [5] 17.2 µM | Potency [6] 8.61 µM | Potency [8] 13.6 µM | Potency [9] 17.2 µM
inactive: Potency [10] | activity change, positive = activation ([4]; at 42.5 µM (top of the series)) -79.2% | Potency [7]

CCO[C@@H]1O[C@H](C(COCc2ccccc2)OCc2ccccc2)[C@H](OCc2ccccc2)[C@H]1O (some centres not stated)
inactive: Potency [1] | activity change, positive = activation ([4]; at 42.5 µM (top of the series)) -48% | Potency [5] | Potency [7] | Potency [8] | Potency [9]
active: Potency [3] 29.8 µM

O=C1CCCCCCCCCCCCCCCO1
inactive: Potency [10] | Potency [2] | Potency [3] | activity change, positive = activation ([4]; at 92.4 µM (top of the series)) -5.05% | Potency [5] | Potency [6] | Potency [8]
active: Potency [7] 24.5 µM | Potency [9] 24.5 µM

Nc1ccc(NCCO)c([N+](=O)[O-])c1
inactive: Potency [10] | Potency [3] | activity change, positive = activation ([4]; at 92.4 µM (top of the series)) -17.2% | Potency [5] | Potency [6] | Potency [7] | Potency [8] | Potency [9]
active: Potency [2] 80 µM
